# Reference: PubChem BioAssay (NCI)
# About 83,000 compounds went through this panel and 20% of them were active in at least one assay; those are over-represented in the sample as a whole.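 The test compound was applied at a single concentration to cells in 96-well plates for 48 hours, and percent growth was recorded.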 Unmarked numbers belong to inactive results. Calls of active or inactive are those of the source. Rule for the calls: active = growth percent below 10; inactive = the rest.
# Tests used:
# Assay in all cases: NCI-60 one-dose screen, 48 h (100 = growth as untreated, 0 = no growth, -100 = all killed)
# SR leukemia = settings: 10 µM unless noted
# OVCAR-8 ovarian = test system: OVCAR-8 ovarian
# OVCAR-5 ovarian = test system: OVCAR-5 ovarian
# OVCAR-4 ovarian = test system: OVCAR-4 ovarian
# SK-OV-3 ovarian = settings: 10 µM unless noted
# IGROV1 ovarian = test system: IGROV1 ovarian
# OVCAR-3 ovarian = test system: OVCAR-3 ovarian
# HS 578T breast = test system: HS 578T breast
# NCI/ADR-RES ovarian = test system: NCI/ADR-RES ovarian
# RPMI-8226 leukemia = test system: RPMI-8226 leukemia
compound,measurement,setting,value
CCOc1ccc(-c2cc(-c3cc(C(C)C)c(O)cc3C)nn2-c2ccc(S(N)(=O)=O)cc2)cc1,growth,SR leukemia,5.54% (active)
same,growth,OVCAR-8 ovarian; 10 µM unless noted,36.4%
same,growth,OVCAR-5 ovarian; 10 µM unless noted,53%
same,growth,OVCAR-4 ovarian; 10 µM unless noted,29.6%
same,growth,SK-OV-3 ovarian,55.3%
same,growth,IGROV1 ovarian; 10 µM unless noted,80.4%
same,growth,OVCAR-3 ovarian; 10 µM unless noted,36.2%
same,growth,HS 578T breast; 10 µM unless noted,35.9%
same,growth,NCI/ADR-RES ovarian; 10 µM unless noted,4.14% (active)
Cc1cccc(NCC(=O)N2CCN(c3ncnc4c3cnn4-c3ccccc3)CC2)c1,growth,SR leukemia,22.7%
same,growth,OVCAR-8 ovarian; 10 µM unless noted,65.2%
same,growth,OVCAR-5 ovarian; 10 µM unless noted,83.8%
same,growth,OVCAR-4 ovarian; 10 µM unless noted,51.6%
same,growth,SK-OV-3 ovarian,67.1%
same,growth,IGROV1 ovarian; 10 µM unless noted,59.4%
same,growth,OVCAR-3 ovarian; 10 µM unless noted,94%
same,growth,HS 578T breast; 10 µM unless noted,60.4%
same,growth,NCI/ADR-RES ovarian; 10 µM unless noted,60.6%
N#CC1=C(c2ccco2)Nc2c(c(-c3ccccc3)nn2-c2ccccc2)C12C(=O)Nc1ccc(Br)cc12 (stereo not given),growth,RPMI-8226 leukemia; 10 µM unless noted,47.8%
same,growth,OVCAR-8 ovarian; 10 µM unless noted,25%
same,growth,OVCAR-5 ovarian; 10 µM unless noted,74.9%
same,growth,OVCAR-4 ovarian; 10 µM unless noted,41.6%
same,growth,SK-OV-3 ovarian,80%
same,growth,IGROV1 ovarian; 10 µM unless noted,67%
same,growth,OVCAR-3 ovarian; 10 µM unless noted,42.5%
same,growth,HS 578T breast; 10 µM unless noted,6.01% (active)
same,growth,NCI/ADR-RES ovarian; 10 µM unless noted,29.9%
Cn1cc(-c2cc(N)n3nc(-c4c[nH]c5ccc(F)cc45)cc3n2)c2cc(Br)cnc21,growth,RPMI-8226 leukemia; 10 µM unless noted,19.2%
same,growth,OVCAR-8 ovarian; 10 µM unless noted,42.8%
same,growth,OVCAR-5 ovarian; 10 µM unless noted,74.2%
same,growth,OVCAR-4 ovarian; 10 µM unless noted,71.6%
same,growth,SK-OV-3 ovarian,104%
same,growth,IGROV1 ovarian; 10 µM unless noted,70.7%
same,growth,OVCAR-3 ovarian; 10 µM unless noted,109%
same,growth,HS 578T breast; 10 µM unless noted,86.4%
same,growth,NCI/ADR-RES ovarian; 10 µM unless noted,56%
CS(=O)(=O)Nc1cc(-c2ccc3ncnc(Nc4ccc(OCc5cccnc5)c(Cl)c4)c3c2)cnc1Cl,growth,SR leukemia,-60.1% (active)
same,growth,OVCAR-8 ovarian; 10 µM unless noted,8.77% (active)
same,growth,OVCAR-5 ovarian; 10 µM unless noted,12.1%
same,growth,OVCAR-4 ovarian; 10 µM unless noted,28.9%
same,growth,SK-OV-3 ovarian,-14.9% (active)
same,growth,IGROV1 ovarian; 10 µM unless noted,-56.8% (active)
same,growth,OVCAR-3 ovarian; 10 µM unless noted,-40.7% (active)
same,growth,HS 578T breast; 10 µM unless noted,-25.3% (active)
same,growth,NCI/ADR-RES ovarian; 10 µM unless noted,70.5%
Cc1cc(N=C(N)c2ccccc2)ccc1OCCCCCCCCn1ccnc1,growth,SR leukemia,0.698% (active)
same,growth,OVCAR-5 ovarian; 10 µM unless noted,1.47% (active)
same,growth,OVCAR-4 ovarian; 10 µM unless noted,37.5%
same,growth,SK-OV-3 ovarian,16.7%
same,growth,IGROV1 ovarian; 10 µM unless noted,6.54% (active)
same,growth,HS 578T breast; 10 µM unless noted,13.6%
CC/C(=C(/c1ccc(O)cc1)c1ccc(OCCN(C)C(=O)COCCOCCNC(=O)c2ccc3c(c2)CN([C@@H]2CCC(=O)NC2=O)C3=O)cc1)c1ccccc1,growth,RPMI-8226 leukemia; 1 µM,99.6%
same,growth,RPMI-8226 leukemia; 10 µM,78.5%
same,growth,OVCAR-8 ovarian; 1 µM,102%
same,growth,OVCAR-8 ovarian; 10 µM,61.1%
same,growth,OVCAR-5 ovarian; 1 µM,96%
same,growth,OVCAR-5 ovarian; 10 µM,86.8%
same,growth,OVCAR-4 ovarian; 1 µM,103%
same,growth,OVCAR-4 ovarian; 10 µM,93%
same,growth,IGROV1 ovarian; 1 µM,63.1%
same,growth,IGROV1 ovarian; 10 µM,37.6%
same,growth,OVCAR-3 ovarian; 1 µM,99.1%
same,growth,OVCAR-3 ovarian; 10 µM,95.8%
same,growth,HS 578T breast; 1 µM,70.9%
same,growth,HS 578T breast; 10 µM,53.9%
same,growth,NCI/ADR-RES ovarian; 1 µM,106%
same,growth,NCI/ADR-RES ovarian; 10 µM,102%
Oc1ccc(Cl)c(Nc2nc(SCCN3CCOCC3)nc3c2cnn3CC(Cl)c2ccc(Br)cc2)c1 (stereo not given),growth,SR leukemia,-26.7% (active)
same,growth,OVCAR-8 ovarian; 10 µM unless noted,16.5%
same,growth,OVCAR-5 ovarian; 10 µM unless noted,50.4%
same,growth,OVCAR-4 ovarian; 10 µM unless noted,31.7%
same,growth,SK-OV-3 ovarian,65.8%
same,growth,IGROV1 ovarian; 10 µM unless noted,1.12% (active)
same,growth,OVCAR-3 ovarian; 10 µM unless noted,29.9%
same,growth,HS 578T breast; 10 µM unless noted,-15.5% (active)
same,growth,NCI/ADR-RES ovarian; 10 µM unless noted,13.5%
COc1ccc2c(c1)C(=O)N(C)C2C1c2c(cc3c(c2OC)OCO3)CCN1C (stereo not given),growth,SR leukemia,18.8%
same,growth,OVCAR-8 ovarian; 10 µM unless noted,78.1%
same,growth,OVCAR-5 ovarian; 10 µM unless noted,67.2%
same,growth,OVCAR-4 ovarian; 10 µM unless noted,69.4%
same,growth,SK-OV-3 ovarian,64%
same,growth,IGROV1 ovarian; 10 µM unless noted,43.2%
same,growth,OVCAR-3 ovarian; 10 µM unless noted,9.03% (active)
same,growth,HS 578T breast; 10 µM unless noted,48.4%
same,growth,NCI/ADR-RES ovarian; 10 µM unless noted,27.9%
Cc1ccc(Nc2nnc(-c3c[nH]c4ccccc34)o2)c(C)c1,growth,SR leukemia,6.21% (active)
same,growth,OVCAR-8 ovarian; 10 µM unless noted,-12.1% (active)
same,growth,OVCAR-5 ovarian; 10 µM unless noted,16.3%
same,growth,OVCAR-4 ovarian; 10 µM unless noted,71.9%
same,growth,SK-OV-3 ovarian,16.2%
same,growth,IGROV1 ovarian; 10 µM unless noted,12.2%
same,growth,OVCAR-3 ovarian; 10 µM unless noted,12.3%
same,growth,HS 578T breast; 10 µM unless noted,30.9%
same,growth,NCI/ADR-RES ovarian; 10 µM unless noted,-29.2% (active)
COc1cc(/C=C/C(=O)c2cnn(-c3cc(=O)[nH]c4ccc(C)cc34)c2C)cc(OC)c1OC,growth,RPMI-8226 leukemia; 10 µM unless noted,-40.2% (active)
same,growth,OVCAR-8 ovarian; 10 µM unless noted,11.5%
same,growth,OVCAR-5 ovarian; 10 µM unless noted,-37.3% (active)
same,growth,OVCAR-4 ovarian; 10 µM unless noted,39.3%
same,growth,IGROV1 ovarian; 10 µM unless noted,-1.52% (active)
same,growth,OVCAR-3 ovarian; 10 µM unless noted,-50.1% (active)
same,growth,HS 578T breast; 10 µM unless noted,52.5%
same,growth,NCI/ADR-RES ovarian; 10 µM unless noted,-11.1% (active)
CCc1ccccc1-c1nc(CN[C@@H]2C[C@@H]3C[C@H]([C@H]2C)C3(C)C)c(C)o1,growth,RPMI-8226 leukemia; 10 µM unless noted,-13.9% (active)
same,growth,OVCAR-8 ovarian; 10 µM unless noted,-66.4% (active)
same,growth,OVCAR-5 ovarian; 10 µM unless noted,-87.4% (active)
same,growth,OVCAR-4 ovarian; 10 µM unless noted,-42.9% (active)
same,growth,SK-OV-3 ovarian,-79.8% (active)
same,growth,IGROV1 ovarian; 10 µM unless noted,-85% (active)
same,growth,OVCAR-3 ovarian; 10 µM unless noted,-61.6% (active)
same,growth,HS 578T breast; 10 µM unless noted,-43.4% (active)
same,growth,NCI/ADR-RES ovarian; 10 µM unless noted,-78.4% (active)
Cc1ccc2nc(SCc3ccccc3F)n(-c3ccccc3)c(=O)c2c1,growth,RPMI-8226 leukemia; 10 µM unless noted,93.4%
same,growth,OVCAR-8 ovarian; 10 µM unless noted,100%
same,growth,OVCAR-5 ovarian; 10 µM unless noted,116%
same,growth,OVCAR-4 ovarian; 10 µM unless noted,98.9%
same,growth,SK-OV-3 ovarian,118%
same,growth,IGROV1 ovarian; 10 µM unless noted,105%
same,growth,OVCAR-3 ovarian; 10 µM unless noted,115%
same,growth,HS 578T breast; 10 µM unless noted,96.3%
same,growth,NCI/ADR-RES ovarian; 10 µM unless noted,89%
